PKA-R1A act – activates the PKA-R1A holoenzyme complex. activation, % at 11.4 µM. PKA-R1A dissociation, Cy5-IP20 fluorescence polarization; scaled: DMSO 0%, 113 µM cGMP 100%. P00514+P68181. 0.083% of 340,000 active. AID 504707;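 active = percent activation above the mean of all tested compounds plus 3 SD, cut at about 19% in these data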;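 also: higher means more PKAc released from R1A so a rise in polarization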
Mot1-301 SUMO – inhibitors of SUMOylation pathway: yeast Mot1-301 growth rescue; S. cerevisiae Mot1-301 growth rescue, ATP luminescence, 38.5C; percent above DMSO median, 100 means doubled; growth rescue, % at 18.8 µM; 1% of 320,000 active; AID 2716;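 active = every valid replicate shows activation above 250% relative to neutral control wells; inactive = the rest, any valid replicate at or below 250%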;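 also: OY570 slx delta 5 strain wells were the positive control but not used for scaling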
MsrA act – activates bovine MsrA enzyme | purified bovine MsrA, absorbance read-out | activation, % at 10.6 µM | 0.3% of 360,000 active | AID 602163; in the data active = activation above about 7.5%;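 also: 0% = vehicle and 100% = reference activator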
MsrA inh – bovine MsrA inhibition. purified bovine MsrA, absorbance read-out. inhibition, % at 15.5 µM. 0.75% of 360,000 active. AID 651718; in the data active = inhibition above about 4.5%;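 also: 0% = vehicle wells with enzyme and 100% = reference inhibitor wells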
PKA-R2B act – PKA-R2B complex activation; P22694+P31323; PKA-R2B holoenzyme dissociation, Cy5-IP20 fluorescence polarization; R2B truncated from residue 108, S112A mutant; 0% DMSO only, 100% 113 µM cGMP; activation, % at 11.4 µM; 0.079% of 340,000 active; AID 504700;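 active = activation above a cutoff set at the mean over all compounds plus 3 SD, cut at about 18% in these data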;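 also: higher means more holoenzyme dissociation and a rise in polarization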
Target sequence (P31323 whole entry, looked up, other chains not shown, the tested form may be a part): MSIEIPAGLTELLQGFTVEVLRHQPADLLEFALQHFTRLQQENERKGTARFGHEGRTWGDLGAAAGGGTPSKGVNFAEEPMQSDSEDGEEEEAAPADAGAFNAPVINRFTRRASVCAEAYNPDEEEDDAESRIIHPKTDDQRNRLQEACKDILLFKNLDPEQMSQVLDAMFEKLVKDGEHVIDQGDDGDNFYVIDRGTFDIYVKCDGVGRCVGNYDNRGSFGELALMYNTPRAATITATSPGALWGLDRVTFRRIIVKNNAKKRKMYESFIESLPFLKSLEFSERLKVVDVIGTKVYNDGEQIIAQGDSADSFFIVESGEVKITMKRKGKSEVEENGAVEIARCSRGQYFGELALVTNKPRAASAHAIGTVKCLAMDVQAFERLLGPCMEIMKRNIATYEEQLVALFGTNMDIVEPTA
Numbers without * were called inactive; / = no result given; ! = not confirmed by another sample. A selection: hits, their analogues and other compounds. The true share with any hit is near 2%.

SMILES | PKA-R1A act | Mot1-301 SUMO | MsrA act | MsrA inh | PKA-R2B act
O=C(COC(=O)/C=C/c1ccc(S(=O)(=O)N2CCOCC2)cc1)NCc1ccc2c(c1)OCO2 | 2.5 | 1.2 | -0.5 | 0.5 | -9.0
C[C@@]12C(=O)Nc3ccc(Cl)cc3C(=O)N1[C@H]1c3ccccc3OC[C@@H]1[C@@H]2c1ccccc1 | -2.5 | 543.4* | -6.3 | / | 3.0
CCCCc1c(-c2ccccc2OC)ncn1Cc1ccc([N+](=O)[O-])cc1 | / | / | / | 0.1 | /
O=C(COC(=O)C1CC(O)CN1S(=O)(=O)c1ccccc1[N+](=O)[O-])c1ccc[nH]1 (stereo unspecified) | -8.7 | -12.5 | -9.1 | 0.1 | -6.3
CCCS(=O)(=O)c1c(S(=O)(=O)CCC)c2c(N)cccn2c1C(=O)c1ccccc1 | -9.9 | -1.3 | -7.3 | -0.5 | -2.1
CCN(C(=O)CN1C(=O)S/C(=C\C=C\c2ccccc2)C1=O)C1CCS(=O)(=O)C1 (stereo unspecified) | 3.9 | 107.1 | -6.3 | 4.6* | 4.7
Cn1cccc1-c1nc2ccc(NC(=O)c3ccco3)cc2[nH]1 | 7.4 | 2.4 | -1.4 | 7.3* | 4.0
COCCC(=O)N1CCCC(CNS(=O)(=O)c2ccc(OC)cc2)C1 (stereo unspecified) | -11.4 | / | -10.0 | 1.9 | -8.5
CC(=O)C1=C(O)C(=Cc2ccccc2)OC1=O | 0.8 | / | -3.4 | 3.3 | 0.7
CC(C)(C)c1ccc(C(=O)CC(Sc2ccc(Cl)cc2)C(=O)O)cc1 (stereo unspecified) | -8.7 | 532.9* | -5.7 | -0.3 | -7.8
Cc1ccc(OCC(=O)O/N=C(\N)Cc2ccc(Cl)cc2)cc1 | 6.0 | -14.1 | -4.6 | -0.2 | -12.2
O=C(Cc1cccs1)N/N=C\c1ccc([N+](=O)[O-])s1 | -0.7 | -23.4 | 5.9 | 3.7 | 6.2
CCC/C(=C1/c2ccccc2C(=O)N1c1ccccc1)c1c(C)noc1C | / | / | / | -0.2 | /
Cc1cc(Cl)ccc1OCC(O)CNCCc1ccc(S(N)(=O)=O)cc1 (stereo unspecified) | 4.6 | 308.6* | -9.7 | 1.0 | -8.6
CC1(C(=O)NS(=O)(=O)Cc2ccccc2C(F)(F)F)CCN1C(=O)C/C=C/c1ccccc1 (stereo unspecified) | / | / | -2.8 | -0.8 | /
Cc1nn(C)c(Oc2ccc(Cl)cc2)c1C(=O)Nc1ccc(F)cc1F | -0.5 | 312.2* | -0.1 | 0.4 | -4.8
CC1(C(=O)NS(=O)(=O)c2cccc(F)c2)CCN1C(=O)C1CCCCC1 (stereo unspecified) | / | / | -3.6 | 1.1 | /
C[C@@H]1ON(C)[C@H]2C[C@H]3c4[nH]c5c(-c6cccc(F)c6)cccc5c4CCN3C(=O)[C@@H]12 | / | / | / | 0.1 | /
COc1cccc(/C(O)=C2/C(=O)C(=O)N(c3cc(C)on3)C2c2cccs2)c1 (stereo unspecified) | 1.0 | 162.3 | -3.2 | 5.0* | -9.7
NC(=O)c1c(N)[nH]c(C(=O)c2ccccc2)c1-c1ccc(Cl)cc1Cl | / | / | / | 1.1 | /
COc1ccc(-c2c(C#Cc3ccsc3)c3cc(-c4cccc5[nH]ccc45)ccc3n2C)cc1 | -2.2 | -8.8 | -7.0 | 1.5 | 2.3
O=C(CCCN1C(=O)c2ccccc2C1=O)OC1CSCC1NC(=O)c1ccccc1 (stereo unspecified) | -6.8 | 298.6* | -5.6 | 1.2 | 6.5
OC[C@@H]1CN(CCN2CCOCC2)C[C@H](n2cnc3c(N4CCOCC4)ncnc32)O1 | / | / | -3.4 | -0.7 | /
Nc1[nH]c(C(=O)c2ccc(Br)cc2)c(-c2ccc(F)cc2)c1C(=O)NCCc1c[nH]c2ccccc12 | / | / | / | 1.6 | /
Cc1ccccc1S(=O)(=O)NC(=O)C1(C)CCN1C(=O)Cc1ccccc1Cl (stereo unspecified) | / | / | -0.4 | 0.3 | /
SMILES | PKA-R1A act | Mot1-301 SUMO | MsrA act | MsrA inh | PKA-R2B act
COc1cc(/C=N/Nc2nnc3c(n2)[nH]c2ccccc23)ccc1O | 4.0 | -4.4 | -2.6 | 4.6* | -1.8
CCOC(=O)C1CSCCS(=O)(=O)N1Cc1ccc(C)cc1 (stereo unspecified) | / | / | / | -0.8 | /
Cc1ccc2cccc(NC(=S)NC(=O)c3ccnn3C)c2n1 | -12.4 | -6.1 | -1.3 | 0.4 | -1.8
Cc1ccccc1NS(=O)(=O)c1ccc(OCC(=O)NCc2cccnc2)cc1 | -4.6 | 385.1* | -1.9 | -0.5 | -6.4
CC(C)N(CCn1c(=S)[nH]c2ccccc2c1=O)C(C)C | 2.8 | 308.2* | -0.3 | -0.7 | 1.8
COC(=O)[C@]12C[C@H](CC(=O)NCC3CCCCC3)C(=O)N(CCC3=CCCCC3)C1=C[C@H](COCc1ccccc1)O[C@@H]2C | / | / | / | 0.2 | /
O=C(CCNc1n[nH]c(=O)[nH]c1=O)N/N=C/c1ccccc1Br | 5.4 | -3.9 | -4.1 | -0.6 | -1.6
COC(=O)c1sc(=S)n(-c2cc(F)ccc2F)c1N | 10.9 | 1.0 | -3.2 | 4.6* | -3.9
